target: RSPH9; assay: pooled miR-30 sensor sort-seq; sequence = guide strand; conditions: shRNA
Also: reference of the scale not given here.

| Sequence | sensor-assay potency score (higher = more potent) |
| --- | --- |
| TTCACCTTCATTCACCTTCTGC | -0.502 |
| TAGCTCAACAGGCTCCCTGAAA | -1.11 |
| TTTAGCTCAACAGGCTCCCTGA | -0.548 |
| TTGATCTGGACCACTATTTCTT | -0.0516 |
| TCTTATTCTTTAGCTCAACAGG | -1.48 |
| TATTCTTTAGCTCAACAGGCTC | -1.09 |
| TCAATGACAGACACCAAGCGGG | -0.168 |

target: RTF1; assay: as above; conditions: shRNA

| Sequence | sensor-assay potency score (higher = more potent) |
| --- | --- |
| TTGAGACAAACTCTAAACGGAA | -0.778 |
| TTCGTTTTTCTCGCTCTGCTTT | -0.471 |
| TTCTTGATTTCAAATCTTCTTT | -0.27 |
| TTTTTCTTGATTTCAAATCTTC | -0.239 |
| TTCATCATCAGAGTAGACCTCA | 0.818 |
| TACTTTGAACAGATCTTCTGAG | 0.376 |
| TACAATCTCTTCAATGTCCTGA | 0.771 |
| ATTGATTTCATCTAGAGTGGGC | 0.501 |
| TTTGAGACAAACTCTAAACGGA | 0.185 |
| TTGAGATTTCTTGTCTAGTTTC | -0.921 |
| TTTCTCTGTCATCTGTTCCAGA | -0.00304 |

target: RTN4; assay: as above; conditions: shRNA

| Sequence | sensor-assay potency score (higher = more potent) |
| --- | --- |
| TTTCTGAGTATTCTAATTCTGA | -0.686 |
| TTCACTTTCACATGCTTCCTGT | -0.0605 |
| TAAATCTCTATCTATGAGTAGA | -0.547 |
| TATTACTAACTAACTTCTCTTC | -0.121 |
| TTTCTGAAGTAGGATCTCCTAA | -0.155 |
| TTTCTGAAGACACAACTTCATC | -1.21 |
| TTTTGTGTTATCTAAACTGAGC | -0.981 |
| TAAAGATCTAACAACGATCTGT | 0.175 |
| TAACTAACTTCTCTTCTTCATC | -0.896 |
| TTGTGACATAATCTGTCTCAGA | -1.04 |
| TTCTAGGTCAGTATATTCCCTG | -0.784 |
| TATCTGTTGTGACATAATCTGT | -0.595 |

target: RTTN; assay: as above; conditions: shRNA

| Sequence | sensor-assay potency score (higher = more potent) |
| --- | --- |
| TTCAGGAGTAACTTCAACCAAA | -0.732 |
| TACTCTTCTGAATTACTCCTTT | 0.0347 |
| TTCAAATCAAACATACACCGTC | 0.646 |
| TTCTTCACTATGACTACCCAAA | -0.98 |
| TTTCCTGTCAGTAACTTCCATG | -0.534 |
| TAGAGATTTCTGATTTTCCTGA | 0.353 |
| TTTAATAACACCATCCTCCTTT | 0.89 |
| TTAGTAAGTCTAGACAGCCATC | -1.38 |
| TTGTATTTGCTCATCTCTGTTA | -0.347 |
